The text below walks through data of PubChem BioAssay AID686978 (National Center for Advancing Translational Sciences (NCATS), 2013).

SMILES strings stand for the structures. Where “and” joins values, the source holds several entries; their conditions need not be identical. Equal values may be shown once. Screen size: about 420,000 compounds; about 64,000 (15%) were called active. Roughly 27% stayed inconclusive and do not appear here. Calls come from the whole dose curve; as a rule, active = well fitted inhibition curve with a large enough effect; inconclusive = small, poorly fitted or top-dose-only effect; inactive = flat fitted curve, though single readings scatter. A selection follows. Entries that show only a call come without a potency. The source holds several records for some structures; these can differ, active in one and inactive in another.
Potency is the fitted concentration of half-maximal effect.

The nature of the experiment: qHTS for Inhibitors of human tyrosyl-DNA phosphodiesterase 1 (TDP1): qHTS in cells in absence of CPT. Note: nearly all actives have a fitted effect of over 55% in size. The following applies: DT40 Tdp1-/- hTDP1 cells, no CPT, ATP luminescence, 48 h; activity change, negative = growth inhibition: at 46.2 µM (top of the series). In outline:
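A cellular qHTS used chicken DT40 cells lacking endogenous Tdp1 but carrying stably transfected human TDP1. Compounds were applied without camptothecin, and cell growth kinetics were judged by ATP-dependent luminescence after ≥48 hr.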
(In general: Quantitative high-throughput screening tests each substance at several concentrations.)
Turning to `CC(C)C[C@H](NC(=O)C1CCC(CNC(=O)[C@@H]2CCCN2C(=O)OC(C)(C)C)CC1)C(=O)O` (some centres not stated), the Potency entry is “inactive”. Consider `O=C(O)CSc1nccc2ccccc12`, for which the Potency result is “inactive”.

Consider `Cc1cc(=O)oc(C)c1C(=O)NCCN(C)Cc1ccccc1`, for which the Potency entry is “inactive”.

As for `COc1nc(OC)nc(N(C)CCO)n1`, the Potency entry is “inactive”. `Cc1ccc(-c2nc3ccccn3c2Nc2c(C)cccc2C)o1`: the Potency is 18.4 µM (active).

Turning to `Cc1ccccc1CN1CCNC(=O)C1CC(=O)NCCC1=CCCCC1` (configuration not stated), the Potency entry is “inactive”.

As to `CC(=O)c1cccc(CN2CCC(CO)(Cc3ccccc3)CC2)c1`, the Potency entry is “inactive”. For `CC1(C)CC(=O)C=C(NCCCNC2CCCCC2)C1`, the Potency result was “inactive”. Regarding `O=C(O)C1=CCCN(CCON=C(c2ccccc2)c2ccccc2)C1`, the Potency result is “inactive”. As to `CCN(CC(=O)NCCc1ccccc1)S(=O)(=O)c1ccccc1`, the Potency entry is “inactive”.

For `CCCNC(=O)C(=O)Nc1cc2c3c(c1)CCC(=O)N3CCC2`, the Potency result is “inactive”.

Turning to `CCC(=O)/C(=C(/O)c1ccccc1)c1nc2ccccc2[nH]1`, the Potency result was “inactive”. The value for `COc1cccc(CNc2nc(NCc3cccs3)nc3ccsc23)c1` was 10.3 µM (active).

For the molecule `CC1=C(C(N)=O)C(c2ccc(F)cc2)n2nc(CCCO)nc2N1` (configuration not stated), the Potency result was “inactive”.

As to `Cc1ccc(Cl)cc1N1CCN(C(=O)c2cccn3c(=O)c4cc(Cl)ccc4nc23)CC1`, the Potency result was “inactive”. The value for `COc1ccccc1-n1c(SCC(=O)O)nc2sc3c(c2c1=O)CCC3` was “inactive”; that for `COc1ccc(CCNC(=O)c2cnc3sc(N4CCCCCC4)nn3c2=O)cc1OC` was 8.2 µM (active); that for `NS(=O)(=O)c1cc(C(=O)OCC(=O)NNC(=O)c2ccccc2)ccc1Cl` was “inactive”. The value for `COC(=O)c1c(OCc2ccc(F)cc2)cc(=O)n2c1CCN(Cc1ccc3cccnc3c1)CC2` was “inactive”. The value for `Cc1noc(C)c1C(=O)NCC1COc2ccccc2O1` (configuration not stated) was “inactive”; that for `O=C1c2ccccc2C(=O)N1CCC(O)C[N+](=O)[O-]` (configuration not stated) was “inactive”.

For `CCc1noc(C)c1C(=O)OCC(=O)c1ccc(NC(=O)CC(C)C)cc1`, the Potency was 25.9 µM (active). For the molecule `Cc1ccc(NC2=C(c3ccc(C(F)(F)F)cc3)C(=O)c3ccccc32)cc1F`, the Potency is 8.2 µM (active). In the case of `CC(=O)OC1CCC2(O)CC1(C)CCC1C2CC1(C)C` (configuration not stated), the Potency result was “inactive”.

In the case of `O=c1oc2ccccc2cc1-c1cn(-c2ccccc2)c(=S)[nH]1`, the Potency was 3.26 µM (active). The value for `CC(C(=O)N(C)CC(=O)Nc1ccccc1C(F)(F)F)N1C(=O)c2ccccc2C1=O` (configuration not stated) was “inactive”; that for `COCCNC(=S)N1CCN(C)CC1` was “inactive”. The same measure for `CCCC(=O)Nc1ccc2c(c1)nc1n2CCSC1`: “inactive”.

`COC(=O)[C@H](Cc1ccccc1)NC(=O)Nc1ccc(OC)cc1`: the Potency entry is “inactive”.

For `CN1CCC(=O)N([C@H](CO)Cc2ccccc2)CC1`, the Potency result was “inactive”. With `Cc1ccc(S(=O)(=O)N(C)C)cc1NC(=O)C1Cc2ccccc2CN1C(=O)c1ccco1` (configuration not stated), the Potency entry is “inactive”. In the case of `COc1cccc(-c2ccc3c(c2)S(=O)(=O)c2cccc(C(=O)O)c2C3=O)c1OC`, the Potency result was “inactive”. Take `CCn1ccnc1CN(C)Cc1nc(-c2ccc3c(c2)OCO3)no1`: the Potency entry is “inactive”. For `CCOc1ccc(C(O)Cn2c(=N)n(CCN3CCCCC3)c3ccccc32)cc1` (configuration not stated), the Potency is 23.1 µM (active).

`Cc1ccc(NC(=O)c2cnc(SCC(=O)NCC3CCCO3)n(C)c2=O)cc1` (configuration not stated): the Potency is 14.6 µM (active).

For `COc1ccc(OC)c(C(c2nnnn2C(C)(C)C)N2CCc3ccccc3C2)c1` (configuration not stated), the Potency was 13 µM (active). For `CCOc1ccc(S(=O)(=O)Nc2ccc(S(=O)(=O)Nc3cc(OC)ccc3OC)cc2)cc1`, the Potency entry is “inactive”. As to `Cc1nc2c(c(C)nn2-c2ccccc2)c(C)c1C`, the Potency result is “inactive”.

For the molecule `COc1ccc(CCNC(=O)c2ccc3c(c2)nc(C)n3-c2ccc(Br)cc2)cc1OC`, the Potency is 20.6 µM (active). The same measure for `Fc1ccccc1OCCCCn1cncn1`: “inactive”; for `Cc1onc(-c2ccccc2)c1C(=O)N1CCOCC1`: “inactive”; for `Cc1cccc(Oc2c([N+](=O)[O-])c(=O)n(C)c3ccccc23)c1`: “inactive”. `CSc1ccc(NC(=O)N2CC(C)OC(C)C2)cc1` (configuration not stated): the Potency result was “inactive”. The value for `O=C(O)/C=C/C(=O)Nc1ccc(F)cc1F` was “inactive”; that for `O=C(OCCN1CCOCC1)C1(c2ccccc2)CCCCC1` was “inactive and 26.6 µM (active)”. The value for `Brc1ccccc1C1N=C(c2ccccc2)NO1` (configuration not stated) was “inactive”; that for `COC(OC)c1ccnc(SCc2ccccc2Cl)n1` was “inactive”. `CC(C)N(C(=O)Cn1cc(SCC(=O)N2CCCC2)c2ccccc21)C(C)C`: the Potency result was “inactive”.

Turning to `O=C(NCC1(N2CCCCC2)CCCCC1)c1ccc(NS(=O)(=O)c2ccc(F)cc2)cc1`, the Potency result is “inactive”. The value for `Cc1ccc(CNC(=O)CSc2c(C)cnc3c2c(=O)n(C)c(=O)n3C)cc1` was “inactive”; that for `CS(=O)(=O)N1CCN(C(=O)c2cc3ccccc3oc2=O)CC1` was “inactive”; that for `CC(NS(=O)(=O)c1ccc(OCC(=O)N2CCCC2)cc1)c1ccccc1` (configuration not stated) was “inactive”.

Consider `CCOC(=O)C1(C)CCCN(C(=O)c2ccc(N(C)C)cc2)C1` (configuration not stated), for which the Potency result is “inactive”. The same measure for `COc1cc(/C=C/C(=O)OCC(=O)NCCCc2ccccc2)ccc1O`: “inactive”. `O=C(N/N=C/c1ccsc1)c1cc(O)cc(O)c1`: the Potency entry was “inactive”. The same measure for `CN(CC(=O)Nc1ccccc1Cl)C(=O)COc1cccc2c1OC(C)(C)C2`: “inactive”. The same measure for `O=C(Oc1cccc(C(=S)N2CCOCC2)c1)c1cccc(Cl)c1`: “inactive”. Take `O=C(NC1CCCCC1)c1ccc2c(=O)n(CC3CCCO3)c(=O)[nH]c2c1` (configuration not stated): the Potency result is “inactive”. The value for `COc1ccc(NC(=S)NCCNC(C)=O)cc1` was “inactive”; that for `Cc1ccc(OCCOCCOc2ccc(Br)cc2/C=N\NC(=O)c2ccncc2)cc1` was 18.4 µM (active); that for `CCOc1ccc(OCCSc2nc3ccccc3n2CC(=O)O)cc1` was “inactive”.

Consider `CCC(=O)N1CCCc2ccccc21`, for which the Potency entry is “inactive”.

In the case of `COc1cccc(-c2nc3nc(C)cc(C)n3c2NC2CCCCC2)c1`, the Potency is 20.6 µM (active). The same measure for `CCCCN(C)CCCNC(=O)c1cc(-c2cccs2)nc2ccccc12`: 29.1 µM (active); for `N#Cc1nc(COc2ccc(Cl)cc2)oc1N1CCCC1`: “inactive”. The value for `CN1C(=O)c2ccccc2C(C(=O)NCCCN2CCCC2)C1c1c[nH]c2ccccc12` (configuration not stated) was “inactive”; that for `COC(=O)c1sccc1NC(=O)c1ccc(Cl)cc1` was “inactive”; that for `CCOc1ccc(NC(=O)CSc2nncn2C)cc1` was “inactive”. The value for `O=C1CSc2ccc(C(=O)NCc3ccccn3)cc2N1` was “inactive”; that for `COc1ccc(C2CC(c3cccs3)=NN2c2ccc(F)cc2)cc1OC` (configuration not stated) was “inactive”; that for `CC1Cc2ccccc2N1S(=O)(=O)c1ccc(Cl)nc1` (configuration not stated) was “inactive”. Regarding `CCOC(=O)CNC(=O)CSc1nc2cccnc2n1CC`, the Potency result is “inactive”. Consider `C[C@H](NC(=O)c1ccccc1Cl)C(=O)OCC(=O)N1CCN(c2ccccc2)CC1`, for which the Potency entry is “inactive”. The value for `Cc1nc2ccccc2c(C(=O)O)c1-c1ccccn1` was “inactive”; that for `COc1ccc(OCc2ccc(-c3nc(C#N)c(N4CCN(c5ccccc5)CC4)o3)o2)cc1` was “inactive”; that for `O=C(NCc1cccs1)C1CCN(S(=O)(=O)c2ccc3c(c2)OCCO3)CC1` was “inactive”.

As to `C/C(=N\NC(=O)c1ccccc1C)c1ccc(N2CCOCC2)cc1`, the Potency entry is “inactive”. With `CC1(C)CC(=O)C=C(NCc2ccncc2)C1`, the Potency entry is “inactive”.

As for `CC(Oc1ccccc1)C(=O)Nc1c2c(nn1-c1ccccc1)CS(=O)C2` (configuration not stated), the Potency result was “inactive”.

Take `COc1ccc(-c2nc3c(s2)CCc2onc(-c4ccc(OC)cc4)c2-3)cc1`: the Potency was 16.4 µM (active). The same measure for `CC(/C=N/NC(=O)c1cc(-c2ccc3ccccc3c2)n[nH]1)=C\c1ccco1`: 23.1 µM (active); for `CC1=C(C(=O)N2CCOCC2)CC(CC(=O)NCCCN(C)C)C(=O)N1Cc1ccc(C(C)(C)C)cc1` (configuration not stated): “inactive”. With `CCOCCCNCc1cc(Br)ccc1OCC`, the Potency entry was “inactive”. The value for `Cc1ccc(S(=O)(=O)Nc2ccccc2CNc2c(C)n(C)n(-c3ccccc3)c2=O)cc1` was “inactive”; that for `CCOC(=O)/C=C/C(=O)OCC(=O)NC(c1ccccc1)c1ccccc1` was 8.2 µM (active). Consider `O=C1CSC(c2cccc(F)c2)N1c1ccc(O)cc1` (configuration not stated), for which the Potency result was “inactive”.

In the case of `N#Cc1ccccc1NC(=O)c1ccc2c(c1)OCO2`, the Potency result is “inactive”. The value for `CO[C@]1(NC(=O)CSC(F)F)C(=O)N2C(C(=O)O)=C(CSc3nnnn3CCO)CO[C@H]21` was “inactive”; that for `COc1ccc(CCNC(=O)c2ccc3c(c2)sc2nc(-c4ccc(C)cc4)cn23)cc1OC` was 5.17 µM (active).

With `CCN(CC)CCn1c(=S)[nH]c2ncccc2c1=O`, the Potency entry was “inactive”. The value for `Cc1ccc(-c2nc(Cn3c(=O)cc(-c4ccccc4)c4c(C)nn(C)c43)c(C)o2)cc1` was “inactive”; that for `O=C(Nc1cccc(-c2nc3ncccc3o2)c1)c1ccco1` was “inactive”; that for `COc1ccc(Cc2nc(-c3ccccn3)no2)cc1OC` was “inactive”.

As for `COc1cccc(CNC(=O)C2CC(=O)N(C3CCCCCCC3)C2)c1` (configuration not stated), the Potency entry was “inactive”. The value for `Cc1c(C(=O)NNC(=O)c2ccncc2)oc2ccccc12` was “inactive”; that for `c1ccc(-c2nc(NCc3ccco3)c3ccccc3n2)cc1` was 23.1 µM (active); that for `Cn1nccc1CNC(=O)c1ccnn1C` was “inactive”. The value for `Cc1ccc(S(=O)(=O)NCCSc2ccccc2)cc1[N+](=O)[O-]` was “inactive”. The same measure for `CC(C)c1ccc(NC(=O)Cn2ncc3ccccc32)cc1`: “inactive”; for `C=CCn1c(SCC(=O)CC(=O)OCC)nc2cc(C(=O)N3CCC(C(N)=O)CC3)ccc2c1=O`: “inactive”.

Take `Cc1nnc(SCC(=O)NCc2cccs2)[nH]c1=O`: the Potency entry was “inactive”. On to `COc1ccc(-c2nc(CS(=O)CC(=O)NCc3cccnc3)c(C)o2)cc1OC` (configuration not stated), for which the Potency result is “inactive”.
